Measured values from PubChem BioAssay (NCATS).
Results filed as inconclusive are left out. Entries that show only a call come without a potency. A number with no mark means an inactive call. The source made the active and inactive calls. Calls come from the whole dose curve; as a rule, active = well fitted curve in the direction sought with a large enough effect; inconclusive = small, poorly fitted or top-dose-only effect, or another doubt; inactive = no such curve, though single readings can be large; an effect the other way counts as inactive or inconclusive.

How the values were obtained:
[1] = target: Rap guanine nucleotide exchange factor 3 (Homo sapiens) (UniProt O95398); assay: Confirmatory qHTS for antagonist of cAMP-regulated guanine nucleotide exchange factor 3 (EPAC1) (AID 1645880); settings: EPAC1 Rap1B-BODIPY-GDP exchange, fluorescence; series mostly up to 115 µM; note: nearly all actives have a fitted effect of over 55% in size; note: potency is the fitted concentration of half-maximal effect
Summary of the method: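 Nucleotide exchange uses 100 nM EPAC1, 250 nM RAP1B-BODIPY-GDP and 50 uM GDP, with compounds in a concentration-titration series. After 5 min at room temperature, fluorescence (480 nm ex/540 nm em) is read every 5 min for 30 min. Data are normalized to control ATA and DMSO.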

[2] = target: Rap guanine nucleotide exchange factor 3 (Homo sapiens) (UniProt O95398); assay: Confirmatory qHTS for agonist of cAMP-regulated guanine nucleotide exchange factor 3 (EPAC1) (AID 1645881); settings: EPAC1 Rap1B BODIPY-GDP exchange fluorescence; series mostly up to 154 µM; note: nearly all actives have a fitted effect of over 75% in size; note: potency is the fitted concentration of half-maximal effect;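 for activation: EPAC1 catalysed release of BODIPY-GDP from Rap1B seen as fluorescence loss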
[3] = target: Rap guanine nucleotide exchange factor 4 (Homo sapiens) (UniProt Q8WZA2); assay: Confirmatory qHTS for agonist of cAMP-regulated guanine nucleotide exchange factor 4 (EPAC2) (AID 1645884); settings: EPAC2 GEF activity, Rap1B-BODIPY-GDP fluorescence; series mostly up to 154 µM;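 note: nucleotide exchange releases bodipy-GDP from Rap1 and this lowers its fluorescence; nearly all actives have a fitted effect of over 65% in size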; note: potency is the fitted concentration of half-maximal effect
[4] = target: Rap guanine nucleotide exchange factor 4 (Homo sapiens) (UniProt Q8WZA2); assay: Confirmatory qHTS for antagonist of cAMP-regulated guanine nucleotide exchange factor 4 (EPAC2) (AID 1645885); settings: EPAC2 Rap1B-BODIPY-GDP exchange fluorescence, biochemical; series mostly up to 12.7 µM; note: nearly all actives have a fitted effect of over 25% in size; note: potency is the fitted concentration of half-maximal effect
[5] = target: Rap guanine nucleotide exchange factor 3 (Homo sapiens) (UniProt O95398); assay: Counterscreen qHTS for antagonist of cAMP-regulated guanine nucleotide exchange factor 3 (EPAC1) (AID 1645888); settings: Rap1B-BODIPY-GDP nucleotide exchange, fluorescence; series mostly up to 154 µM;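 note: fluorescence loss as bound BODIPY-GDP is released from Rap1B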
Summary of the method: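 Rap1B-BODIPY-GDP 250 nM + GDP 50 uM; cpds 7-pt, final 9.74 nM–152 uM (activator mode) or from 7.32 nM upwards (inhibitor mode); RT; FI 480/540 nm at 5 and 30 min, then ± cAMP, reread.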

Sequence of Rap guanine nucleotide exchange factor 3 (Homo sapiens) (O95398 whole entry, looked up): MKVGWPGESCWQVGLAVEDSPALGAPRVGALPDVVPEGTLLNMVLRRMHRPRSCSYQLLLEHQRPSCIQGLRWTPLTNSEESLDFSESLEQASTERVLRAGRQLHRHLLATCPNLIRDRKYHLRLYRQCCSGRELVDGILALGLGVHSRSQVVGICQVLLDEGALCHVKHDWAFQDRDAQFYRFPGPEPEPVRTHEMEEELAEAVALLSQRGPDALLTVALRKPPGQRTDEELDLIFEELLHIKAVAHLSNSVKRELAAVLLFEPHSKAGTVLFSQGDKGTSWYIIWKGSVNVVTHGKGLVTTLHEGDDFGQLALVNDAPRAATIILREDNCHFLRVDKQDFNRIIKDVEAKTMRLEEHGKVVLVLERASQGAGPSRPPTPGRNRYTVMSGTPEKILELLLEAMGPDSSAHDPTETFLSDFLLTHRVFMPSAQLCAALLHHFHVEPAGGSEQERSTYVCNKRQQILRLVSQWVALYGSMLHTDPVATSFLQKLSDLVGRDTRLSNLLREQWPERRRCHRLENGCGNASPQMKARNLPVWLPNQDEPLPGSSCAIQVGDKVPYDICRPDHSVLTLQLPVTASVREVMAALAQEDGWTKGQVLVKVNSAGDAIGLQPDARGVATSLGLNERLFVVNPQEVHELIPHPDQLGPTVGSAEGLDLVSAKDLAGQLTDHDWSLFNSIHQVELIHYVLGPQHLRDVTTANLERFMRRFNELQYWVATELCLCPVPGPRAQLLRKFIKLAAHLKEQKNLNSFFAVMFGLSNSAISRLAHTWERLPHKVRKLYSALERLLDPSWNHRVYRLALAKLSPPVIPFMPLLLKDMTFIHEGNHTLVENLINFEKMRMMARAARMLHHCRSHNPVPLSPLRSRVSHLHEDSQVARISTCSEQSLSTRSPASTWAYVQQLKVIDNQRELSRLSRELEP
Sequence of Rap guanine nucleotide exchange factor 4 (Homo sapiens) (Q8WZA2 whole entry, looked up): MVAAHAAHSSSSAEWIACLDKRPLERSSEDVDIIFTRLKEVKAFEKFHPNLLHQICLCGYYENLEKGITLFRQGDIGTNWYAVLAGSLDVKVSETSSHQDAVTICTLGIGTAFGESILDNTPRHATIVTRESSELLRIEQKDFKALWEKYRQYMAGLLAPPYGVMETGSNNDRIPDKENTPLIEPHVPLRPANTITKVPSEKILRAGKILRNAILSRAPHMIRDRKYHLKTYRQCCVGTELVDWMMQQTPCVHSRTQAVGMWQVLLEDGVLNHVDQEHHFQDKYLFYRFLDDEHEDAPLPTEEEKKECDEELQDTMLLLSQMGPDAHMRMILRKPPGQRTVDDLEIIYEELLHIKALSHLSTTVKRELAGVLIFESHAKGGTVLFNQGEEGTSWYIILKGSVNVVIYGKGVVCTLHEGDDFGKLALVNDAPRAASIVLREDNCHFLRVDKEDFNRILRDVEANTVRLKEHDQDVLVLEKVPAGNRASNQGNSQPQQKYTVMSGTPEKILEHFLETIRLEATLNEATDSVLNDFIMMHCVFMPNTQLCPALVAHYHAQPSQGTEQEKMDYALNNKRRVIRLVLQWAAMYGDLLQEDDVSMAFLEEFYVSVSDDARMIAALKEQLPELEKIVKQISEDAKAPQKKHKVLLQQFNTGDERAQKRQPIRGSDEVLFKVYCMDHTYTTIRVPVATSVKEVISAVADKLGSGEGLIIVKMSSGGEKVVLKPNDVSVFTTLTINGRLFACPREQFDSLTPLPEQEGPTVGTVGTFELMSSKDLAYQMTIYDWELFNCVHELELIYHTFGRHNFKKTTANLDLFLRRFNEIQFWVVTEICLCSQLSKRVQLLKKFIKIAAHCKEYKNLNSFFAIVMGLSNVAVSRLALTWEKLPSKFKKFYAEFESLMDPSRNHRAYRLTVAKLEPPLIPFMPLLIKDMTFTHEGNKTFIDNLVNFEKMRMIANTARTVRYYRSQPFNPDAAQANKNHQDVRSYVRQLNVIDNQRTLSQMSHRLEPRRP

| Compound | Potency [1] | Potency [2] | Potency [3] | Potency [4] | Potency [5] | activation [3] | activity change, negative = inhibition [5] | outcome [4] |
| --- | --- | --- | --- | --- | --- | --- | --- | --- |
| COc1ccc(OC)c(Nc2ncc3c(n2)CCN(Cc2cc(OC)c(OC)c(OC)c2)C3)c1 | inactive | inactive | inactive | inactive | inactive | – | – | – |
| CCOC(=O)c1c(C)[nH]c(CCC(=O)NCc2cccc(OC)c2)c1C | inactive | inactive | inactive | inactive | inactive | – | – | – |
| COC(=O)c1c(SC)nc2ccccc2c1OCc1ccc(Br)cc1 | inactive | inactive | inactive | inactive | inactive | – | – | – |
| Cc1ccc(S(=O)(=O)N2CCCCC2c2cccnc2)c(C)c1C (stereo not given) | inactive | inactive | – | inactive | – | 14.9% [at 17.1 µM, percent relative to cAMP agonist control] | 2.73% [at 30.8 µM] | – |
| COc1ccc(C2C=C(c3ccccc3)Nc3nnnn32)cc1 (stereo not given) | inactive | inactive | inactive | inactive | inactive | – | – | – |
| COc1ccc(OC)c(NC(=O)CN(C)CCOc2ccc(Br)cc2)c1 | inactive | inactive | inactive | inactive | inactive | – | – | – |
| O=C(COC(=O)c1nc(Cl)ccc1Cl)c1ccccc1Cl | inactive | inactive | inactive | inactive | inactive | – | – | – |
| Cc1cc(C)c(S(=O)(=O)N2CCCCC2CCNC(=O)C(=O)NCC2CCCO2)c(C)c1 (stereo not given) | inactive | inactive | – | inactive | – | 2.27% [at 17.1 µM, percent relative to cAMP agonist control] | 6.58% [at 30.8 µM] | – |
| O=C(c1ccco1)N(Cc1ccc([N+](=O)[O-])cc1)c1ccc(Br)cc1 | inactive | inactive | – | inactive | – | -0.906% [at 17.1 µM, percent relative to cAMP agonist control] | 10.5% [at 30.8 µM] | – |
| CC(=O)Nc1cccc(NC(=O)CSc2nc(=O)n(CCN3CCOCC3)c3c2CCCC3)c1 | inactive | inactive | inactive | inactive | inactive | – | – | – |
| COC(=O)C1=CN(Cc2ccc(OC)c(OC)c2)C=C(C(=O)OC)C1c1cccc(F)c1 | inactive | inactive | inactive | inactive | inactive | – | – | – |
| COc1ccc(NC(=O)c2c[nH]n3c(=O)cc(C4CCN(C(=O)OC(C)(C)C)CC4)nc23)cc1Cl | 67.5 µM (active) | inactive | inactive | inactive | inactive | – | – | – |
| COc1ccc(-c2cc(OC(=O)c3ccc(Cl)cc3)c3c(C)oc(C)c3c(=O)c2)cc1 | 75.7 µM (active) | inactive | inactive | inactive | inactive | – | – | – |
| CCOc1ccc(N2CC(c3nc4ccccc4n3Cc3cccc(Cl)c3)CC2=O)cc1 (stereo not given) | inactive | inactive | inactive | inactive | inactive | – | – | – |
| CSCc1cc(N(C)c2ccccc2)nc(-c2ccccc2)n1 | inactive | inactive | inactive | 6.01 µM (active) | inactive | – | – | – |
| Cc1ccc(Cl)c2c1N[C@@H](c1ccc(C(=O)O)cc1)[C@H]1CC=C[C@@H]21 | 84.9 µM (active) | inactive | inactive | inactive | inactive | – | – | – |
| Fc1ccc(-c2noc3ncnc(N4CCN(c5ccccc5)CC4)c23)cc1 | inactive | inactive | inactive | inactive | inactive | – | – | – |
| Cc1c(NC(=O)/C=C/c2cn(-c3ccccc3)nc2-c2ccccc2)c(=O)n(-c2ccccc2)n1C | inactive | inactive | – | inactive | – | 0% [at 17.1 µM, percent relative to cAMP agonist control] | -4.59% [at 30.8 µM] | – |
| C[C@@H]1CN([C@@H](C)CO)S(=O)(=O)c2ccc(Br)cc2O[C@H]1CN(C)Cc1ccccc1F | inactive | inactive | inactive | inactive | inactive | – | – | – |
| Cc1cccc(-n2c(O)c(C=Nc3ccccc3O)c3ccccc3c2=O)n1 | inactive | inactive | inactive | inactive | inactive | – | – | – |
| CC1CC1c1ccc(/C=C(\C#N)C(=O)Nc2ccccc2Cl)o1 (stereo not given) | inactive | inactive | – | inactive | – | 3.85% [at 17.1 µM, percent relative to cAMP agonist control] | -9.3% [at 30.8 µM] | – |
| COc1ccc(-c2onc3ccc(C(C)=O)cc23)cc1 | inactive | 79.4 µM (active) | 79.4 µM (active) | 19 µM (active) | inactive | – | – | – |
| Cc1ccc2oc(=O)c3cnn(CC(=O)NCCCOC(C)C)c3c2c1 | inactive | inactive | inactive | inactive | inactive | – | – | – |
| O=C(O)c1ccc(S(=O)(=O)/N=C2\C=C(Nc3ccccc3F)C(=O)c3ccccc32)cc1 | 30.1 µM (active) | inactive | inactive | inactive | inactive | – | – | – |
| CC(C)(C)NC(=O)NC(=O)CN1CCc2ccccc21 | inactive | inactive | – | inactive | – | 4.54% [at 17.1 µM, percent relative to cAMP agonist control] | 5.54% [at 30.8 µM] | – |

| Compound | Potency [1] | Potency [2] | Potency [3] | Potency [4] | Potency [5] | activation [3] | activity change, negative = inhibition [5] | outcome [4] |
| --- | --- | --- | --- | --- | --- | --- | --- | --- |
| CC1(C(=O)NS(=O)(=O)c2ccc(F)cc2F)CCN1C(=O)C1(c2ccc(Cl)cc2)CCC1 (stereo not given) | 9.53 µM (active) | inactive | inactive | inactive | inactive | – | – | – |
| COc1ccc(CNC(=O)C(=O)Nc2ccc(OC)cc2OC)cc1 | inactive | inactive | inactive | inactive | inactive | – | – | – |
| CCOC(=O)Cc1nn(Cc2ccccc2)c(=O)c2ccccc12 | inactive | inactive | inactive | inactive | inactive | – | – | – |
| Cc1cccc(C(=O)Nc2ccc3c(c2)ncn3C)c1 | inactive | inactive | inactive | inactive | inactive | – | – | – |
| CCNC(=O)COc1ccc(/C=C2\COc3ccccc3C2=O)cc1OC | inactive | inactive | – | inactive | – | 4.45% [at 17.1 µM, percent relative to cAMP agonist control] | 0.373% [at 30.8 µM] | – |
| CCc1cccc2sc(N3CCN(C(=O)C4CC4)CC3)nc12 | inactive | inactive | inactive | – | inactive | – | – | inactive [at 12.7 µM] |
| Cc1ccc(S(=O)(=O)CC(=O)N(CCCN(C)C)c2nc3ccc(C)cc3s2)cc1 | inactive | inactive | inactive | inactive | inactive | – | – | – |
| CCOC(=O)C1=C(N)OC2=C(C(=O)CC(C)(C)C2)C1c1ccc(CC)s1 (stereo not given) | inactive | inactive | inactive | inactive | inactive | – | – | – |
| COc1cc(C=NNc2ccc(S(=O)(=O)Nc3ccccc3C(=O)O)cc2[N+](=O)[O-])ccc1O | 20 µM (active) | inactive | – | inactive | – | -6.92% [at 17.1 µM, percent relative to cAMP agonist control] | -11.1% [at 30.8 µM] | – |
| CC1Cc2nc(SCC(=O)OCc3ccccc3)n(C)c(=O)c2S1 (stereo not given) | inactive | inactive | – | inactive | – | 3.71% [at 17.1 µM, percent relative to cAMP agonist control] | 9.81% [at 30.8 µM] | – |
| CCOC(=O)c1cccc(NC(=O)N2CCC(CN3CCCCCC3)CC2)c1 | inactive | inactive | inactive | – | inactive | – | – | inactive [at 12.7 µM] |
| Cc1ccc2nc3sc(C(=O)N4CCCc5ccccc54)c(N)c3cc2c1 | inactive | inactive | – | inactive | – | 4.98% [at 17.1 µM, percent relative to cAMP agonist control] | -0.0356% [at 30.8 µM] | – |
| O=C(COC(=O)CNC(=O)c1ccc(Cl)cc1Cl)NCc1ccco1 | inactive | inactive | – | inactive | – | 5.36% [at 17.1 µM, percent relative to cAMP agonist control] | 9.24% [at 30.8 µM] | – |
| C=CCOc1ccc(C=NNc2ccc(S(=O)(=O)Nc3ccccc3C(=O)O)cc2[N+](=O)[O-])cc1OC | 7.57 µM (active) | inactive | inactive | inactive | inactive | – | – | – |
| CSCCC(C(=O)O)N1C(=O)c2ccc(C(=O)O)cc2C1=O (stereo not given) | inactive | inactive | – | inactive | – | 4.67% [at 17.1 µM, percent relative to cAMP agonist control] | -1.74% [at 30.8 µM] | – |
| CC1(C(=O)NS(=O)(=O)c2ccc(Cl)s2)CCN1C(=O)c1ccc(C2CCCCC2)cc1 (stereo not given) | 79.4 µM (active) | inactive | – | inactive | – | 6.57% [at 17.1 µM, percent relative to cAMP agonist control] | -3.31% [at 30.8 µM] | – |
| CCOc1cccc(C(=O)N(Cc2ccc(F)cc2)Cc2ccco2)c1 | inactive | inactive | inactive | inactive | inactive | – | – | – |
| CC(C)c1ccc(NC(=O)c2ccc(Cn3nc(N4CCN(c5ccccc5)CC4)ccc3=O)o2)cc1 | 84.9 µM (active) | inactive | inactive | inactive | inactive | – | – | – |
| Cc1ccc(C(=O)c2cn(Cc3ccccc3)c3nc(C)ccc3c2=O)cc1 | inactive | inactive | inactive | inactive | inactive | – | – | – |
| O=c1nc2s/c(=C\c3ccc(-c4ccccc4[N+](=O)[O-])o3)c(=O)n2nc1-c1ccccc1 | 12 µM (active) | inactive | inactive | inactive | inactive | – | – | – |
| Cc1ccc(N(CCC#N)C(=O)COC(=O)c2ccccc2SCC(=O)N2CCCC2)cc1 | inactive | inactive | inactive | inactive | inactive | – | – | – |
| CN(c1ccccc1)S(=O)(=O)c1cccc(Cl)c1Cl | inactive | inactive | inactive | inactive | inactive | – | – | – |
| Cc1ccc(S(=O)(=O)N(C)C)cc1NC(=O)CSc1nc2ncc(Cl)cc2[nH]1 | inactive | inactive | inactive | – | inactive | – | – | inactive [at 12.7 µM] |
| CCn1c(C(=O)N2CCCC(C(=O)N3CCN(c4cc(C)ccc4C)CC3)C2)cc2sccc21 (stereo not given) | inactive | inactive | inactive | – | inactive | – | – | inactive [at 12.7 µM] |
